# Measurements reported in the supplement of paper PMC9262897, “Low-cost anti-mycobacterial drug discovery using engineered E. coli” (Nature Communications, 2022).
# Where a name gives a salt, the structure may show the parent alone. ± gives the standard deviation of the averaged measurements.
# Tests used:
# Assay in all cases: growth (OD600 after 10 h); higher = more growth (less inhibition)
# [1] = test system: E. coli TESEC Alr+ wild-type control; settings: compound 0.1 mM; raw OD600 reference: median of DMSO wells 0.241, cell-free background 0.041
# Experimental: (§1)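 TESEC Mtb Alr E. coli, or the Alr+ wild-type control, in 384-well plates with Prestwick library compounds at 0.1 mM and 1% DMSO, across arabinose induction levels of 1E3 to 1E7 nM. Growth is read as OD600 after 10 h at 37 °C in triplicate biological replicates.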
# [2] = test system: E. coli TESEC Mtb Alr; settings: compound 0.1 mM
# Experimental: as §1
# [3] = test system: E. coli TESEC Mtb Asd; settings: compound 0.1 mM
# Experimental: (§2)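 TESEC E. coli strains in which the native enzyme is deleted and replaced by arabinose-inducible Mtb Asd, DapB, CysH or TrpD, each grown in its selective medium. Strains were screened against the Prestwick library at 0.1 mM and 1% DMSO in 384-well format at low and high arabinose induction. Growth is read as OD600 after 10 h in triplicate.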
# [4] = test system: E. coli TESEC Mtb DapB; settings: compound 0.1 mM
# Experimental: as §2
# [5] = test system: E. coli TESEC Alr+ wild-type control; settings: compound 0.1 mM; raw OD600 reference: median of DMSO wells 0.49, cell-free background 0.052
# Experimental: (§3)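 TESEC Mtb Alr E. coli (ΔaraC ΔtolC ΔentC Δalr ΔdadX, arabinose-inducible Mtb Alr) or the Alr+ wild-type control strain, grown in defined M9-fructose medium without D-alanine in 96-well plates with Prestwick library compounds at 0.1 mM and 1% DMSO. Low Alr induction is 0.1 µM arabinose and high induction is 10 mM arabinose.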
# [6] = test system: E. coli TESEC Mtb Alr; settings: compound 0.1 mM; remark: listed apart in the source
# Experimental: as §3
# [7] = arabinose 1000 nM, raw OD600 reference: median of DMSO wells 0.294, cell-free background 0.041
# [8] = arabinose 10000 nM, raw OD600 reference: median of DMSO wells 0.264, cell-free background 0.041
# [9] = arabinose 100000 nM, raw OD600 reference: median of DMSO wells 0.201, cell-free background 0.041
# [10] = arabinose 1000000 nM, raw OD600 reference: median of DMSO wells 0.193, cell-free background 0.041
# [11] = arabinose 10000000 nM, raw OD600 reference: median of DMSO wells 0.146, cell-free background 0.041
# [12] = arabinose induction (level): High, raw OD600 reference: median of DMSO wells 0.331, cell-free background 0.041
# [13] = arabinose induction (level): Low, raw OD600 reference: median of DMSO wells 0.417, cell-free background 0.041
# [14] = arabinose induction (level): High, raw OD600 reference: median of DMSO wells […], cell-free background 0.041
# [15] = arabinose induction (level): Low, raw OD600 reference: median of DMSO wells 0.227, cell-free background 0.041
# [16] = arabinose 100 nM, raw OD600 reference: median of DMSO wells 0.413, cell-free background 0.052
# [17] = arabinose 10000000 nM, raw OD600 reference: median of DMSO wells […], cell-free background 0.052
SMILES,growth [1],"growth [2, 7]","growth [2, 8]","growth [2, 9]","growth [2, 10]","growth [2, 11]","growth [3, 12]","growth [3, 13]","growth [4, 14]","growth [4, 15]",growth [5],"growth [6, 16]","growth [6, 17]"
Cc1nccn1CC1CCc2c(c3ccccc3n2C)C1=O (stereo not given) [Ondansetron Hydrochloride],0.195 ± 0.004,0.272 ± 0.0034,0.252 ± 0.0038,0.246 ± 0.0034,0.304 ± 0.014,0.146 ± 0.0028,0.432 ± 0.06,0.191 ± 0.011,0.229 ± 0.013,0.183 ± 0.004,0.526 ± 0.11,0.365 ± 0.013,0.384 ± 0.0066
Cc1cn([C@H]2C=C[C@@H](CO)O2)c(=O)[nH]c1=O [Stavudine],0.163 ± 0.01,0.285 ± 0.023,0.158 ± 0.017,0.121 ± 0.0031,0.119 ± 0.0013,0.181 ± 0.0073,0.157 ± 0.013,0.158 ± 0.0091,0.192 ± 0.015,0.178 ± 0.0066,0.512 ± 0.037,0.417 ± 0.011,0.218 ± 0.012
CC(COc1ccccc1)N(CCCl)Cc1ccccc1 (stereo not given) [Phenoxybenzamine hydrochloride],0.0435 ± 0.0034,0.149 ± 0.01,0.0397 ± 0.0001,0.121 ± 0.0026,0.03927 ± 0.00029,0.0621 ± 0.00078,0.199 ± 0.018,0.261 ± 0.053,0.175 ± 0.013,0.228 ± 0.011,0.673 ± 0.025,0.396 ± 0.0062,0.0624 ± 0.018
COC(=O)Nc1nc2cc(C(=O)c3cccs3)ccc2[nH]1 [Nocodazole],0.251 ± 0.0038,0.292 ± 0.018,0.269 ± 0.0045,0.211 ± 0.0085,0.185 ± 0.0053,0.142 ± 0.0038,0.345 ± 0.023,0.415 ± 0.034,0.186 ± 0.0079,0.215 ± 0.044,0.465 ± 0.044,0.419 ± 0.0079,0.382 ± 0.044
Cc1c(N(C)CS(=O)(=O)O)c(=O)n(-c2ccccc2)n1C [Dipyrone],0.245 ± 0.0074,0.323 ± 0.022,0.251 ± 0.0032,0.217 ± 0.023,0.169 ± 0.0052,0.157 ± 0.0028,0.488 ± 0.025,0.452 ± 0.0059,0.204 ± 0.003,0.23 ± 0.012,0.473 ± 0.039,0.4104 ± 0.0007,0.335 ± 0.011
O=C(O)c1cc(-c2ccc(F)cc2F)ccc1O [Diflunisal],0.128 ± 0.0035,0.151 ± 0.018,0.105 ± 0.0038,0.119 ± 0.003,0.086 ± 0.0022,0.112 ± 0.0029,0.218 ± 0.059,0.139 ± 0.0027,0.172 ± 0.0032,0.17 ± 0.0045,0.279 ± 0.0091,0.248 ± 0.052,0.136 ± 0.006
CC1CNc2c(cccc2S(=O)(=O)N[C@@H](CCCNC(=N)N)C(=O)N2CC[C@@H](C)C[C@@H]2C(=O)O)C1 (stereo not given in full) [Argatroban],0.211 ± 0.0062,0.288 ± 0.0078,0.257 ± 0.0085,0.222 ± 0.014,0.182 ± 0.012,0.144 ± 0.0053,0.348 ± 0.096,0.395 ± 0.048,0.181 ± 0.0099,0.197 ± 0.016,0.429 ± 0.019,0.404 ± 0.011,0.369 ± 0.016
"C[C@](N)(Cc1ccc(O)c(O)c1)C(=O)O [Methyldopa (L,-)]",0.241 ± 0.011,0.298 ± 0.0073,0.27 ± 0.0043,0.24 ± 0.021,0.188 ± 0.017,0.146 ± 0.0063,0.356 ± 0.044,0.458 ± 0.041,0.187 ± 0.0082,0.226 ± 0.022,0.508 ± 0.05,0.411 ± 0.015,0.345 ± 0.026
CN(C)CCOC1=Cc2ccccc2Sc2ccc(Cl)cc21 [Zotepine],0.179 ± 0.011,0.186 ± 0.0076,0.177 ± 0.0016,0.215 ± 0.0073,0.0636 ± 0.0007,0.0782 ± 0.003,0.168 ± 0.0075,0.127 ± 0.018,0.171 ± 0.019,0.1696 ± 0.0015,0.0664 ± 0.019,0.41 ± 0.0042,0.0544 ± 0.0015
COc1cc2nc(N(C)CCCNC(=O)C3CCCO3)nc(N)c2cc1OC (stereo not given) [Alfuzosin hydrochloride],0.215 ± 0.0062,0.286 ± 0.005,0.252 ± 0.0042,0.192 ± 0.027,0.142 ± 0.008,0.155 ± 0.011,0.24 ± 0.029,0.361 ± 0.029,0.217 ± 0.007,0.229 ± 0.006,0.462 ± 0.029,0.4 ± 0.013,0.318 ± 0.013
Clc1ccc2c(c1)CCc1cccnc1C2=C1CCNCC1 [Desloratadine],0.2 ± 0.015,0.211 ± 0.0061,0.256 ± 0.0088,0.163 ± 0.0094,0.153 ± 0.0064,0.145 ± 0.0037,0.149 ± 0.023,0.251 ± 0.026,0.216 ± 0.033,0.215 ± 0.031,0.545 ± 0.014,0.398 ± 0.0076,0.288 ± 0.016
Cc1ccc(N(CC2=NCCN2)c2cccc(O)c2)cc1 [Phentolamine hydrochloride],0.219 ± 0.0053,0.287 ± 0.0088,0.27 ± 0.0075,0.2 ± 0.0085,0.173 ± 0.0079,0.161 ± 0.0026,0.252 ± 0.065,0.377 ± 0.048,0.193 ± 0.019,0.252 ± 0.024,0.452 ± 0.0089,0.411 ± 0.019,0.352 ± 0.026
OCCN1C[C@H](O)[C@@H](O)[C@H](O)[C@H]1CO [Miglitol],0.243 ± 0.0029,0.285 ± 0.0045,0.26 ± 0.0085,0.204 ± 0.02,0.184 ± 0.0057,0.145 ± 0.0034,0.358 ± 0.084,0.42 ± 0.084,0.207 ± 0.031,0.223 ± 0.029,0.583 ± 0.098,0.406 ± 0.011,0.324 ± 0.051
CC(C)(C)CC(C)(C)c1ccc(OCOCCOCCO)c(Cc2cc(C(C)(C)CC(C)(C)C)cc(Cc3cc(C(C)(C)CC(C)(C)C)ccc3OCOCCOCCO)c2OCOCCOCCO)c1 [Tyloxapol],0.341 ± 0.018,0.323 ± 0.0088,0.256 ± 0.0056,0.455 ± 0.027,0.171 ± 0.0031,0.261 ± 0.032,0.475 ± 0.018,0.509 ± 0.0063,0.217 ± 0.018,0.261 ± 0.033,0.4593 ± 0.0043,0.418 ± 0.016,0.4093 ± 0.0033
COc1ccc(CN2CCN(C(c3ccc(F)cc3)c3ccc(F)cc3)CC2)c(OC)c1OC [Lomerizine hydrochloride],0.119 ± 0.0034,0.126 ± 0.0034,0.0765 ± 0.0014,0.137 ± 0.0039,0.05757 ± 0.00049,0.0717 ± 0.0016,0.0685 ± 0.0042,0.0562 ± 0.0023,0.0966 ± 0.0085,0.0956 ± 0.013,0.233 ± 0.0047,0.248 ± 0.018,0.0708 ± 0.013
